This note sets out measurements from PubChem BioAssay (Tox21).

Experiment [1] can be described thus: qHTS assay to identify small molecule antagonists of the thyroid receptor (TR) signaling pathway (AID 743065). Note: nearly all actives have a fitted effect of over 55% in size. Note: potency is the fitted concentration of half-maximal effect. Summed up:
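GH3.TRE-Luc rat pituitary cells carrying two TR response elements driving luciferase were plated for 4 h, given compound plus 1 nM T3 (final), and incubated 23.5 h at 37 C. ONE-Glo luminescence measured reporter inhibition; CellTiter-Fluor fluorescence tracked cytotoxicity.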

In experiment [2] the test system is thyroid hormone receptor (rat, GH3 cells). Nature of the experiment: qHTS assay to identify small molecule agonists of the thyroid receptor (TR) signaling pathway (AID 743066; calls by dose curve).
A short description of experiment [3]: qHTS assay to identify small molecule antagonists of the estrogen receptor alpha (ER-alpha) signaling pathway - cell viability counter screen (AID 743074; calls by dose curve;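 note: HEK293 cells carrying ER-alpha-UAS-bla reporter stimulated with 17beta-estradiol; nearly all actives have a fitted effect of over 45% in size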).
The nature of experiment [4]: qHTS assay to identify small molecule antagonists of the estrogen receptor alpha (ER-alpha) signaling pathway using the BG1 cell line - cell viability counter screen (AID 743081).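 Note: compound given together with 17beta-estradiol as the ER stimulus; series mostly up to about 70 µM; nearly all actives have a fitted effect of over 45% in size.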
Another experiment has as its target Aromatase (Homo sapiens) (UniProt P11511). Nature of the experiment: qHTS assay to identify aromatase inhibitors (AID 743083). Note: nearly all actives have a fitted effect of over 55% in size. Note: potency is the fitted concentration of half-maximal effect.
A short description of experiment [5]: qHTS assay to identify aromatase inhibitors - cell viability counter screen (AID 743084).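 Note: cells stimulated with testosterone during compound exposure; nearly all actives have a fitted effect of over 55% in size.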
Experiment [6] concerns the target Aryl hydrocarbon receptor (Homo sapiens) (UniProt P35869). Nature of the experiment: qHTS assay to identify small molecule that activate the aryl hydrocarbon receptor (AhR) signaling pathway (AID 743085).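 For activation: HG2L7.5c1 human HepG2 liver cells with stably integrated DRE-driven firefly reporter; series mostly up to about 70 µM.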 Note: nearly all actives have a fitted effect of over 15% in size. Note: potency is the fitted concentration of half-maximal effect. Summed up:
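Measured in HG2L7.5c1 cells: CellTiter-Fluor signal (30 min incubation, 37C) for viability, then luciferase luminescence (30 min, room temperature). Compound contact time was 24 h at 37C, following a 5 h pre-incubation.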

A short description of experiment [7]: qHTS assay to identify small molecule that activate the aryl hydrocarbon receptor (AhR) signaling pathway - cell viability counter screen (AID 743086).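 Note: HepG2 liver cells carrying the AhR DRE luciferase reporter; series mostly up to about 70 µM; nearly all actives have a fitted effect of over 45% in size.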 The method, boiled down: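 HepG2-AhR-luc (HG2L7.5c1) cells, 4000/well, were preincubated 5 h at 37C, exposed to compound in qHTS format for 24 hr at 37C, then given CellTiter-Fluor for 30 min; viability was read as fluorescence in the reporter wells.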

Experiment [8] deals with Peroxisome proliferator-activated receptor gamma (Homo sapiens) (UniProt P37231). The experiment is described as follows: qHTS assay to identify small molecule agonists of the peroxisome proliferator-activated receptor gamma (PPARg) signaling pathway (AID 743094; active = well fitted activation curve with a large enough effect in the signal ratio in the repeat runs, not every such curve was filed as active; the % refers to the signal ratio). The method, boiled down:
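Cells from the PPARg UAS-bla HEK293H line are plated and incubated 5 h at 37C. Compounds in DMSO are pinned in and left 17 h at 37C. LiveBLAzer B/G substrate is then added for 1 h at room temperature before fluorescence is measured.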

Experiment [9] can be described thus: qHTS assay to identify small molecule antagonists of the peroxisome proliferator-activated receptor gamma (PPARg) signaling pathway - cell viability counter screen (AID 743194). Note: nearly all actives have a fitted effect of over 55% in size. Note: potency is the fitted concentration of half-maximal effect. The settings on record: Potency: co-treated with 50 nM rosiglitazone. Summed up:
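PPARg-UAS-bla HEK293H cells were plated, rested 5 h at 37 C, then treated with compounds plus rosiglitazone (50 nM final) for 17 h at 37 C; viability was then read by CellTiter-Glo luminescence after 30 min at room temperature.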

Experiment [10] can be described thus: qHTS assay for small molecule agonists of the antioxidant response element (ARE) signaling pathway - cell viability counter screen (AID 743203; calls by dose curve; note: nearly all actives have a fitted effect of over 55% in size). Summed up: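 Cytotoxicity was tested in parallel with the ARE reporter screen. ARE-bla HepG2 cells were exposed to compounds for 16 hrs, and viability was taken from CellTiter-Glo luminescence.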
Experiment [11] can be described thus: qHTS assay for small molecule activators of the heat shock response signaling pathway - cell viability counter screen (AID 743209). Note: nearly all actives have a fitted effect of over 50% in size. Summed up: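 Cytotoxicity counter screen run in parallel with the HSE beta-lactamase reporter, using the same wells. HeLa HSE-bla cells received compound for 5 h at 37 C; ATP-based CellTiter-Glo luminescence was measured after 30 min at room temperature.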

A short description of experiment [12]: qHTS assay to identify small molecule agonists of the peroxisome proliferator-activated receptor delta (PPARd) signaling pathway - cell viability counter screen (AID 743211). Note: nearly all actives have a fitted effect of over 55% in size. The method, boiled down:
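Following 5 h plating at 37 C and 5% CO2, PPARd UAS-bla HEK293H cells took up test compounds for 17 h. Viability was quantified by luminescence 30 min after CellTiter-Glo addition at room temperature.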

A short description of experiment [13]: qHTS assay for small molecule agonists of the antioxidant response element (ARE) signaling pathway (AID 743202; active = well fitted activation curve with a large enough effect in the signal ratio in the repeat runs, not every such curve was filed as active; the % refers to the signal ratio). Summed up:
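Steps: seed ARE-bla HepG2 cells (2,000/well); incubate 5 h at 37 C; add compounds by pin tool; incubate 16 h at 37 C; add FRET substrate; read fluorescence after 2 h at RT.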

The nature of experiment [14]: qHTS assay for small molecule activators of the heat shock response signaling pathway (AID 743210; active = well fitted activation curve with a large enough effect in the signal ratio in the repeat runs, with a control signal flat, not every such curve was filed as active; the % refers to the signal ratio;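 note: HeLa cells with beta-lactamase reporter driven by heat shock elements; series mostly up to about 63 µM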). The method, boiled down:
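Activation of heat shock element-controlled beta-lactamase expression is measured in HeLa cells by LiveBLAzer FRET fluorescence, with compound exposure lasting 5 h at 37 C and substrate loading 2.5 h at room temperature.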

The target of experiment [15] is Peroxisome proliferator-activated receptor gamma (Homo sapiens) (UniProt P37231). The experiment is described as follows: qHTS assay to identify small molecule antagonists of the peroxisome proliferator-activated receptor gamma (PPARg) signaling pathway (AID 743191; calls by dose curve; note: series mostly up to about 63 µM; nearly all actives have a fitted effect of over 30% in size). The method, boiled down: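 GeneBLAzer PPARg UAS-bla HEK293H cells carrying a UAS-driven beta-lactamase reporter were plated at 3000 cells/well, preincubated 5 h at 37C, then given compound for 17 h at 37C; LiveBLAzer B/G FRET substrate was read after 1 h at room temperature.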
Sequence of Peroxisome proliferator-activated receptor gamma (Homo sapiens) (P37231 whole entry, looked up): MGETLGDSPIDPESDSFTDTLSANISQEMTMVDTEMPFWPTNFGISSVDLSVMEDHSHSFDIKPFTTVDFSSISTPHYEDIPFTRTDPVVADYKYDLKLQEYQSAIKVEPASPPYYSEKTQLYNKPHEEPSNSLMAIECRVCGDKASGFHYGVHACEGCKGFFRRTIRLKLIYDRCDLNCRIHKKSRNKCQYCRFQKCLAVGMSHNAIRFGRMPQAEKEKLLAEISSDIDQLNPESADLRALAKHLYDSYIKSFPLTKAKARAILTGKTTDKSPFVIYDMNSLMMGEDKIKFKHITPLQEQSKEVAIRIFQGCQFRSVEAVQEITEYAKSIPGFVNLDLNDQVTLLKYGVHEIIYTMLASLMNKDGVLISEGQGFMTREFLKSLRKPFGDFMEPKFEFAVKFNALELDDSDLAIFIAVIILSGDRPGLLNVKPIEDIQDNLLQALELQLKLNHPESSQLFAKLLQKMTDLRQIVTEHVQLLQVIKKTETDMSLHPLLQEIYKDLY

SMILES strings stand for the structures. Records with an inconclusive call do not appear. Unmarked numbers belong to inactive results. Calls of active or inactive are those of the source. Unless noted, calls come from the whole dose curve; as a rule, active = well fitted curve in the direction sought with a large enough effect in the repeat runs; inconclusive = weak or mixed curves; inactive = no such curve, though single readings can be large; an effect the other way counts as inactive or inconclusive.

Sequence of Aryl hydrocarbon receptor (Homo sapiens) (P35869 whole entry, looked up): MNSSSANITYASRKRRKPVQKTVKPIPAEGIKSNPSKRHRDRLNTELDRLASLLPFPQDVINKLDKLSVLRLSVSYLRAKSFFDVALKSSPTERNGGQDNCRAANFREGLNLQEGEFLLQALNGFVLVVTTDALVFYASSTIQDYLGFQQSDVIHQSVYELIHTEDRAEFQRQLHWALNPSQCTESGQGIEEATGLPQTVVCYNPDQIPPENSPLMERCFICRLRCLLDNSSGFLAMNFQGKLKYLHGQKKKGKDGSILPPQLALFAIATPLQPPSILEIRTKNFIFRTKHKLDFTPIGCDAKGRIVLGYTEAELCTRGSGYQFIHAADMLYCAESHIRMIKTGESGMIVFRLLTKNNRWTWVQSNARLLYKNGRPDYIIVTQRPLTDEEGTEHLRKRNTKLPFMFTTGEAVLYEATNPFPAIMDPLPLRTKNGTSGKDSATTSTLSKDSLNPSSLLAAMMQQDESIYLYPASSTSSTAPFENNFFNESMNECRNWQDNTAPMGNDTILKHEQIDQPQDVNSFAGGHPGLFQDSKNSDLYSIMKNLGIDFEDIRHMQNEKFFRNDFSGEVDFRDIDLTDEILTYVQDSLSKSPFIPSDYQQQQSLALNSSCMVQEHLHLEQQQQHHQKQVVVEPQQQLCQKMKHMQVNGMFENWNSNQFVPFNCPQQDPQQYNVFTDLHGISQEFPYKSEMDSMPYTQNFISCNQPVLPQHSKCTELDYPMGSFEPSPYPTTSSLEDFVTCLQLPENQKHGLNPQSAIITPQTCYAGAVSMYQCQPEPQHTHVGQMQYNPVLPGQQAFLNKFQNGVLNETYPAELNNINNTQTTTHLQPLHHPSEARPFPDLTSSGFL
Sequence of Aromatase (Homo sapiens) (P11511 whole entry, looked up): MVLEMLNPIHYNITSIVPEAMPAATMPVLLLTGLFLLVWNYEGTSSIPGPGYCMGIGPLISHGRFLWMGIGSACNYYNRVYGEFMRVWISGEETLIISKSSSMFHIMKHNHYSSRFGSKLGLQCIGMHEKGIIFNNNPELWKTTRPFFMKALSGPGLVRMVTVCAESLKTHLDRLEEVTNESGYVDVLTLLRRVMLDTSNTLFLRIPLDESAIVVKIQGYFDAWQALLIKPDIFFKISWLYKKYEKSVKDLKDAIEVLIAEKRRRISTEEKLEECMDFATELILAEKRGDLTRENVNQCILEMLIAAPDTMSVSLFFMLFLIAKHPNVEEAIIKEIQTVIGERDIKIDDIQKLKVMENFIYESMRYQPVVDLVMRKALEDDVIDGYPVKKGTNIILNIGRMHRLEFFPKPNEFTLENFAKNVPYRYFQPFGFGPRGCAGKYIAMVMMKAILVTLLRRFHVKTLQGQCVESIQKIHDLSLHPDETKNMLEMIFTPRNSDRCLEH

As to `CC(C1CC1)C(O)(Cn1cncn1)c1ccc(Cl)cc1` (centres undefined), the Potency result in experiment [1], in experiment [2], in [4], in experiment [5], in [6] and in experiment [9] was “inactive” each time. Moreover, the Potency result in [10], in experiment [11] and in [12] was “inactive” each time. For the same molecule, the molecule was called inactive in [3], in experiment [7] and in [8]. The Potency with Aromatase (Homo sapiens) is 24.2 µM (active).
With `CCC(C)(C)c1cc(-n2nc3ccccc3n2)c(O)c(C(C)(C)CC)c1`, the Potency result (in experiment [1]; in [2]; in experiment [4]; in the experiment with Aromatase (Homo sapiens); in [5]; in experiment [6]) was “inactive” throughout. The Potency entry in [9], in experiment [13], in experiment [10], in [11] and in experiment [12] was “inactive” throughout. Also, the result in [3], in experiment [7], in experiment [8] and in experiment [14] was inactive.
As for `O=C(Nc1ccccc1)N(Cc1ccc(Cl)cc1)C1CCCC1`, the results for the Potency in experiment [1], in [6] and in experiment [9] were 21.7 µM (active), 54.5 µM (active) and 21.9 µM (active), respectively. Further, the Potency entry (in experiment [2]; in experiment [4]; with Aromatase (Homo sapiens); in experiment [5]; in experiment [12]) was “inactive” each time. For the same molecule, the call in [3] was inactive.
Turning to `CCCCCCBr`, the Potency result (in experiment [1]; in experiment [2]; in [4]; with Aromatase (Homo sapiens); in experiment [5]; in [6]) was “inactive” in each case. For the same molecule, the Potency result in experiment [9], in experiment [13], in experiment [10], in experiment [11] and in experiment [12] was “inactive” in each case. Also, the outcome in experiment [3] and in experiment [7] was inactive.
For `CC(C)(C)OC(=O)c1ncn2c1[C@@H]1CCCN1C(=O)c1c(Br)cccc1-2`, the Potency result (in [1]; in experiment [2]; in [4]; in the experiment with Aromatase (Homo sapiens); in experiment [5]; in experiment [15]) was “inactive” throughout. For the same molecule, the Potency entry in [9], in experiment [10], in experiment [11] and in experiment [12] was “inactive” throughout. Besides, the molecule was classed as inactive in experiment [3], in experiment [7], in experiment [8] and in experiment [14].
Take `COc1ccc(C(=O)N2CCCC2=O)cc1`: the Potency entry (in [1]; in [2]; in [4]; in the experiment with Aromatase (Homo sapiens); in experiment [5]; in experiment [6]) was “inactive” each time. Further, the Potency entry in experiment [15], in experiment [9], in experiment [13], in [10], in [11] and in experiment [12] was “inactive” each time. For the same molecule, the result in experiment [3], in [7], in experiment [8] and in [14] was inactive.
Take `CN(C)CCc1ccc(O)cc1`: the Potency result (in experiment [1]; in experiment [2]; in experiment [4]; with Aromatase (Homo sapiens); in experiment [5]; in experiment [6]) was “inactive” each time. Besides, the Potency result in [15], in experiment [9], in [13], in experiment [10], in [11] and in experiment [12] was “inactive” each time. Also, the molecule was classed as inactive in [3], in experiment [7], in [8] and in [14].
Take `CNC(=O)Oc1cccc(C(C)C)c1`: the Potency result (in experiment [1]; in [2]; in [4]; with Aromatase (Homo sapiens); in experiment [5]; in experiment [6]) was “inactive” in each case. For the same molecule, the Potency entry in experiment [9], in experiment [13], in [10] and in [12] was “inactive” in each case. Besides, the molecule was classed as inactive in experiment [3], in experiment [7] and in experiment [14].
Consider `CNC(=O)Oc1c(C(C)(C)C)cc(C)cc1C(C)(C)C`, for which the Potency result (in experiment [1]; in experiment [2]; in [4]; with Aromatase (Homo sapiens); in [5]; in experiment [6]) was “inactive” throughout. The Potency result in [15], in experiment [9], in experiment [13], in experiment [10], in [11] and in [12] was “inactive” throughout. In addition, the result in [3], in experiment [7] and in experiment [8] was inactive.
